Screening data: PubChem BioAssay, National Center for Advancing Translational Sciences (NCATS)
ELG1 repair inh: qHTS screen for small molecules that inhibit ELG1-dependent DNA repair in human embryonic kidney (HEK293T) cells expressing luciferase-tagged ELG1. HEK293T ELG1-luciferase reporter, luminescence, 16 h; DNA damage induced by 5-fluorouridine. Potency, µM (highest dose often 46.1 µM), actives largely listed as inhibitors. 330,000 tested, 2.3% active. AID 504467, 2011; further: nearly all actives have a fitted effect of over 55% in size
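DMSO vehicle served as the neutral condition. Each well held 2,000 cells given 5-fluorouridine plus compound; after 16 hr at 37 °C/5% CO2, ONE-Glo was added and luciferase measured 30 min later.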
IL1B secr inh: qHTS for Inhibitors of Inflammasome Signaling: IL-1-beta AlphaLISA Primary Screen; THP-1 LPS/ATP IL-1B secretion, AlphaLISA, 16 h; active compounds read low; 360,000 tested, 4.7% active; AID 743279, 2014; activity change, % at 57.5 µM; in the data active means activity change below about -50%; inconclusive means mostly about -30% to -49%
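Secreted IL-1B measured by AlphaLISA bead assay after 16 h compound exposure of THP-1 cells; compounds (final up to 57.5 uM) added 1 h before LPS (250 ng/mL) and ATP (1.25 mM) stimulation; lower signal means less secretion.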
VP16 counter: VP16 counterscreen qHTS for inhibitors of ROR gamma transcriptional activity; Drosophila S2 Gal4-VP16 UAS-luciferase, luminescence, 20 h; Potency, µM (series often up to 53.6 µM), most hits filed as inhibitors; 310,000 tested, 3.5% active;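 further: Gal4-VP16 expression switched on by copper sulfate through the metallothionein promoter; nearly all actives have a fitted effect of over 50% in size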
TDP1 cell noCPT: qHTS for Inhibitors of human tyrosyl-DNA phosphodiesterase 1 (TDP1): qHTS in cells in absence of CPT; DT40 Tdp1-/- hTDP1 cells, no CPT, ATP luminescence, 48 h; Potency, µM (doses to about 46.2 µM), usual class: inhibitors; 420,000 tested, 15% active; further: nearly all actives have a fitted effect of over 55% in size
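DT40 Tdp1-/-;hTDP1 cells, no CPT (DMSO vehicle only), 400 cells/well; compounds pin-transferred; ≥48 hr, 37 °C; CellTiter-Glo 30 min RT dark, luminescence read.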
DT40 TDP1 CPT: qHTS for Inhibitors of human tyrosyl-DNA phosphodiesterase 1 (TDP1): qHTS in cells in presence of CPT; chicken DT40 Tdp1-/-;hTDP1 cells + 20 nM CPT, ATP luminescence, 48 h; Potency, µM (titrated, usually from 46.2 µM), most hits filed as inhibitors; 420,000 tested, 12% active; further: nearly all actives have a fitted effect of over 55% in size
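Chicken DT40 Tdp1-/- cells stably complemented with human TDP1 were seeded at 400 cells/well in medium containing 20 nM camptothecin, exposed to pin-transferred compounds, and grown at 37 °C for at least 48 hr. Viability was read as ATP luminescence.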
RORgamma inh: qHTS for inhibitors of ROR gamma transcriptional activity. Drosophila S2 Gal4-RORgamma UAS-luciferase reporter, 20 h. Potency, µM (titrated, usually from 53.6 µM), usual class: inhibitors. 310,000 tested, 5.4% active. AID 2551, 2010; further: nearly all actives have a fitted effect of over 60% in size
Target sequence (P51450 whole entry, looked up, the tested form may be a part): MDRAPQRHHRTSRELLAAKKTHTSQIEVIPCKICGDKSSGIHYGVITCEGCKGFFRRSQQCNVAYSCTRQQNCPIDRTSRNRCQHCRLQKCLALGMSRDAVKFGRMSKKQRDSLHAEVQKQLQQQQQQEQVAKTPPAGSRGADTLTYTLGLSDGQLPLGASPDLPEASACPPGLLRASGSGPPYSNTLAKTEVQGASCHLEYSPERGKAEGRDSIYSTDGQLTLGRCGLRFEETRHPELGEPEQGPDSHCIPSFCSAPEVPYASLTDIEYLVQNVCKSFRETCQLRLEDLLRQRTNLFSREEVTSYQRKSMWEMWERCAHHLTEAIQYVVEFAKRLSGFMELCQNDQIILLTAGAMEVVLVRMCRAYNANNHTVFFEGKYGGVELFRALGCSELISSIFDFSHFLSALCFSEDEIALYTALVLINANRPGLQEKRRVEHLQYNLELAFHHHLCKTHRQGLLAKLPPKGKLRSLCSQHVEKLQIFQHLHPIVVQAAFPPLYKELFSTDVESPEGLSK
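Compounds are pin-transferred onto Drosophila Schneider cells expressing a copper-inducible Gal4–ROR gamma transactivation domain fusion. After 1 hr, copper sulfate is added to 700 uM final; luciferase is read 20 hr later.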
Hits are given with their value; n = inactive; u = inconclusive; x = no result given; [ ] = dose if it differs, or a comment. The list is not random: actives were taken first. Their share in the collection is about 21%. Unless noted, the call rests on the fitted dose curve; in most records, active means well fitted curve in the direction sought with a large enough effect; inconclusive means small, poorly fitted or top-dose-only effect, or another doubt; inactive means no such curve, though single readings can be large; an effect the other way counts as inactive or inconclusive.

SMILES	ELG1 repair inh	IL1B secr inh	VP16 counter	TDP1 cell noCPT	DT40 TDP1 CPT	RORgamma inh
COC(=O)CCCCCn1c(-c2ccccc2)cn2c3c(=O)n(C)c(=O)n(C)c3nc12	x	x	x	u	n	x
CCCCCCN1C[C@@H](n2cc(COC(=O)c3ccccc3)nn2)[C@H](O)C[C@@H]1c1ccc(OC)cc1	x	n	x	u	u	x
CC1(C)CC(=O)C2=C(C1)c1c(ccc3ncccc13)NC2c1cccs1 (stereo not drawn)	n	n	n	3.7µM	5.2µM	n[10 µM]
CCn1nnc2cc(C(=O)Nc3cccc(Cl)c3)ccc21	x	x	x	n	n	x
CC#CCC(C)[C@H](O)/C=C/[C@@H]1[C@H]2c3cccc(CCCC(=O)O)c3O[C@H]2C[C@H]1O (stereo partly drawn)	x	x	x	n	n	x
COc1ccc2cc(C[C@@H]3CC[C@@H](CNC(N)=O)O3)ccc2c1	u	n	x	n	n	x
CC1(C)C(=O)OC(c2cc(Br)ccc2O)C(C)(C)C1=O (stereo not drawn)	u	n	n	20.6µM	u	n
CCC1CCCCN1C(=S)NC(=O)c1cccs1 (stereo not drawn)	n	n	1.1µM	u	u	0.71µM
Cc1cc(C)c2c(n1)sc1c(N3CCN(CCO)CC3)ncnc12	n	-77	n	u	n	n
Cc1ccc2c(C)cc[n+](CCCS(=O)(=O)[O-])c2c1	n	n	n	n	n	n
Cc1cccc(-n2c(CCn3nc(C)c([N+](=O)[O-])c3C)n[nH]c2=S)c1	n	n	n	n	n	12.6µM
Cc1ccc(NC(=O)CCCn2c(=O)[nH]c3ccsc3c2=O)cc1	n	n	n	n	n	n
O=c1cc(N2CCN(c3ccccc3)CC2)[nH]c(=O)n1-c1ccccc1	n	n	n	n	n	n
COc1ccc(-c2oc3c(CC=C(C)C)c(O[C@H]4OC(CO)C(O)C(O)C4O)cc(O)c3c(=O)c2O[C@@H]2OC(C)C(O)C(O)C2O)cc1 (stereo partly drawn)	x	x	n	n	n	n
CCN(C(=O)Cn1c(=O)oc2cc(S(=O)(=O)N3CCCCCC3)ccc21)c1cccc(C)c1	x	x	x	21µM	u	x
Cc1ccc2[nH]c(CSc3nnc(C)s3)cc(=O)c2c1	x	x	x	n	n	x
COc1cc(C(=O)NNC(=O)/C=C/c2ccccc2)cc(OC)c1OC	n	-73.8	x	n	n	x
CCCOc1ccc(-c2nc(N3CCN(C)CC3)c3ccccc3n2)cc1	u	n	n	u	23.1µM	n
c1ccc(-c2onc(-c3ccco3)c2-c2ccc3[nH]ccc3c2)cc1	n	n	n	u	7.9µM	n
CCCC(=O)C1=C(O)C(c2cccc(Oc3ccccc3)c2)CCC1=O (stereo not drawn)	18µM	n	u	u	u	13µM
Cc1nc2oc3c(NCc4ccccn4)ncnc3c2c2c1COC(C)(C)C2	u	n	n	u	n	n
CC(=O)Nc1c(I)c(C(=O)N[C@H]2[C@@H](O)[C@H](O)[C@H](CO)O[C@@H]2O)c(I)c(N(C)C(C)=O)c1I	x	x	n	x	x	n[2.98 µM]
O=C(c1ccc2c(Cl)c3c(nc2c1)CCCC3)N1CCN(c2ccccc2)CC1	x	x	x	n	n	x
Cc1cc2oc(=O)cc(CN(C)Cc3cccc(F)c3)c2cc1Cl	n	n	n	n	n	n
COc1ccc(CCNC(=O)C(=O)NCC2OCCN2S(=O)(=O)c2ccc3c(c2)OCCO3)cc1 (stereo not drawn)	u	n	n	16µM	21µM	n
SMILES	ELG1 repair inh	IL1B secr inh	VP16 counter	TDP1 cell noCPT	DT40 TDP1 CPT	RORgamma inh
COc1cccc(CNCCSc2nnnn2-c2ccccc2)c1OC	x	x	x	23µM	u	x
COc1cc(NC(=O)c2cccc(C)c2)c(OC)cc1NC(=O)CN1CCOCC1	u	u	n	18.4µM	u	n
COc1ccc(-n2c(Cc3cccn3C)nnc2SCC(=O)Nc2cccc(F)c2)cc1	n	u	u	26µM	23µM	u
CC(C)Cn1c(N)c(C(=O)COC(=O)c2cnc(Cl)c(Cl)c2)c(=O)n(C)c1=O	n	n	n	u	18.4µM	u
Cc1ccccc1OCC(O)CN1CCN(CC(O)COc2ccccc2C)CC1 (stereo not drawn)	u	n	n	u	u	n
CCCC(=O)N1CCC1(C)C(=O)NS(=O)(=O)c1ccc(C)cc1 (stereo not drawn)	x	n	x	n	n	x
COCCCNC(=O)C[C@@H]1C[C@@]2(C(=O)OC)CC(C)(C)CC=C2N(Cc2ccccc2)C1=O	x	n	x	n	u	x
CCOC(=O)C(C)NC(=O)C1CCN(c2ncnc3c2nc2n3CCCCC2)CC1 (stereo not drawn)	x	x	x	n	u	x
CCCc1nn2c(=O)cc(COC(=O)CNC(=O)COc3ccc(C)cc3)nc2s1	x	x	x	n	n	x
Cc1nc2cc(NC(=O)Nc3ccc(Br)cc3)ccc2o1	u	n	n	23.1µM	u	u
COc1ccc(NC(=O)c2cc(-c3cc(C)cc(C)c3O)n[nH]2)cc1Cl	20.6µM	-78.8	u	u	20.6µM	u
CN(C(=O)c1cccc(NC(=O)Cc2cccc([N+](=O)[O-])c2)c1)C1CCCC1	u	x	x	u	18µM	x
COc1ccc(C(=O)c2ccc(OC)c(N)c2)cc1N	u	n	n	n	n	1.41µM
CCN(C(=O)Cn1cc(S(=O)(=O)Cc2ccccc2Cl)c2ccccc21)c1ccccc1	x	x	x	23µM	16µM	x
CCCCn1c(N)c(N(CC)C(=O)CN2C(=O)NC(C)(c3ccccc3)C2=O)c(=O)[nH]c1=O (stereo not drawn)	x	n	x	n	n	x
Cc1ccc(Nc2nc(-c3sc(C)nc3C)cs2)cc1	n	n	n	0.58µM	0.92µM	u
CCC1(c2ccc(O)cc2)NC(=O)N(C)C1=O (stereo not drawn)	x	x	n	x	x	n
Cc1cccc(N(C)C(=O)CCNS(=O)(=O)c2ccc3c(c2)CCN3C(=O)C2CC2)c1	x	x	x	20.6µM	16.4µM	x
COc1ccc(CNc2nc(-c3cccc(C#N)c3)nc3ccccc23)c(OC)c1	x	x	n	u	u	u
O=S(=O)(c1ccc2ccccc2c1)N1CCN(CCO)CC1	n	n	n	n	n	n
C=C1CSc2nc(=O)c3c4c(sc3n21)CCCC4	n	n	n	n	n	n
COc1ccc(-c2cc(C(F)(F)F)n3ncc(C(=O)Nc4c(C)n(C)n(-c5ccccc5)c4=O)c3n2)cc1	n	x	n	x	x	n
Cc1c(C(=O)NCc2cccc(C(F)(F)F)c2)sc(=O)n1Cc1ccc(S(=O)(=O)N(C)C)cc1	x	u	x	u	21µM	x
O=C(O)Cn1c(SCCOc2ccccc2F)nc2ccccc21	n	n	u	16µM	u	n
COc1ccc(NC(=O)N2CCN(C(=O)c3ccco3)CC2)c(OC)c1	n	n	n	n	n	n
COc1cccc(NC(=O)COC(=O)C2=NN(c3ccccc3)C(=O)CC2)c1	n	n	x	n	n	x
